PubChem BioAssay (NCATS)
Records with an inconclusive call do not appear. Unmarked numbers belong to inactive results. The source made the active and inactive calls. The call rests on the fitted dose curve.

assay: Cell Viability - HepG2 (AID 433); conditions: qHTS;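 further: potency for ATP loss meaning cytotoxicity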
Text: NIH Chemical Genomics Center [NCGC]
NIH Molecular Libraries Screening Centers Network [MLSCN]
National Institutes of Environmental Health Sciences [NIEHS]
National Toxicology Program [NTP]
We have developed a 1536-well cell-based assay for quantitative high throughput screening (qHTS) against a number of cell lines to determine in vitro cytotoxicity of small molecules. This particular assay uses the HepG2 cell line which is derived from hepatocellular carcinoma.
NCGC Assay Protocol Summary:
The CellTiter-Glo luminescent cell viability assay (Promega) is a homogeneous method to measure the number of viable cells in culture. The end point readout of this assay is based on quantitation of intracellular ATP, an indicator of metabolic activity, using the luciferase reaction. Luciferase catalyzes the oxidation of beetle Luciferin to oxyluciferin and light in the presence of ATP. The luminescent signal is proportional to amount of ATP present.
Using the CellTiter-Glo luminescent cell viability assay, the amount of cellular ATP was measured in the HepG2 cell line with complete culture medium following compound treatment for 40 hours. The assay was performed in opaque white Kalypsys 1536-well plates. In the screen, tamoxifen and doxorubicin were used as positive controls. Library compounds were measured for their ability to cause acute toxicity in the cell line, as reflected by a decrease in intracellular ATP levels, in a concentration-dependent manner. Data were normalized to the controls for basal activity (DMSO only) and 100% inhibition (100 uM tamoxifen). AC50 values were determined from concentration-response data modeled with the standard Hill equation.
qHTS protocol fo CellTiter Glo HepG2 cellular assay
[Step] [Parameter] [Value] [Description]
1. Reagent; 5 uL; 1500 HepG2 cells/well
2. Time; 5 hr; 37 °C incubation
4. Controls; 23 nL; Tamoxifen 0.34 uM to 100 uM & Doxorubicin 0.02 nM to 100 uM
5. Time; 40 hr; 37 °C incubation
6. Reagent; 5 uL; CellTiter Glo reagent
7. Time; 20 min; Room Temperature
8. Detection; Luminescence; Viewlux plate reader
Keywords: cell viability, cytotoxicity, HepG2 cell line, luminescence, NTPHTS, NTPHTS_NCGC, NIEHS, EPA, DSSTox, MLSMR, MLSCN, NIH Roadmap, qHTS, NCGC
Potency means the concentration at half of the fitted maximal effect.

**Q.** Which Potency does the source give for `CCCN(CCC)C(=O)SCC` here?
**A.** > 92 µM

**Q.** For `O=C(O)c1ccccc1`, which Potency is on record?
**A.** > 92 µM

**Q.** For `CCCCC(CC)CN` (stereo not given), which Potency is on record?
**A.** > 92 µM

**Q.** With `Nc1ccc(Cl)cc1Cl` as the compound, how does the Potency read?
**A.** > 92 µM

**Q.** Which Potency does the source give for `CC1=CC(C)(C)Nc2ccccc21` here?
**A.** > 92 µM

**Q.** Which Potency does the source give for `Clc1cc(Cl)c(Cl)c(Cl)c1Cl` here?
**A.** > 92 µM

**Q.** With `CCO` as the compound, how does the Potency read?
**A.** > 92 µM

**Q.** For `CCC(O)OC(O)CC` (stereo not given), which Potency is on record?
**A.** > 92 µM

**Q.** For `CCCCCCCCO`, which Potency is on record?
**A.** > 92 µM

**Q.** With `COc1ccc2nc(N)sc2c1` as the compound, how does the Potency read?
**A.** > 92 µM

**Q.** With `c1ccc2scnc2c1` as the compound, how does the Potency read?
**A.** > 92 µM

**Q.** For `COc1ccc(/C=C/c2cc(OC)cc(=O)o2)cc1`, which Potency is on record?
**A.** > 92 µM

**Q.** For `O=S(=O)(O)c1ccccc1`, which Potency is on record?
**A.** > 92 µM

**Q.** With `Cc1cccc([N+](=O)[O-])c1C` as the compound, how does the Potency read?
**A.** > 92 µM

**Q.** Which Potency does the source give for `CC(C)=CCCC(C)CCO` (stereo not given) here?
**A.** > 92 µM

**Q.** With `c1ccc2c(c1)[nH]c1ccccc12` as the compound, how does the Potency read?
**A.** > 92 µM

**Q.** Which Potency does the source give for `ClCCCl` here?
**A.** > 92 µM

**Q.** For `c1ccc2c(c1)c1cccc3ccc4cccc2c4c31`, which Potency is on record?
**A.** > 92 µM

**Q.** With `C=CCc1ccc(OC)c(OC)c1` as the compound, how does the Potency read?
**A.** > 92 µM

**Q.** Which Potency does the source give for `O=C(/C=C/c1ccc(O)c(O)c1)O[C@@H](C(=O)O)[C@@H](OC(=O)/C=C/c1ccc(O)c(O)c1)C(=O)O` here?
**A.** > 92 µM

**Q.** With `C[C@H](CCC(=O)O)[C@H]1CC[C@H]2[C@@H]3CC[C@@H]4C[C@H](O)CC[C@]4(C)[C@H]3CC[C@]12C` as the compound, how does the Potency read?
**A.** > 92 µM

**Q.** Which Potency does the source give for `O=NO` here?
**A.** > 92 µM

**Q.** For `Cc1ccc(N)c([N+](=O)[O-])c1`, which Potency is on record?
**A.** > 92 µM

**Q.** Which Potency does the source give for `O=[N+]([O-])c1cccc(Cl)c1Cl` here?
**A.** > 92 µM

**Q.** Which Potency does the source give for `CCC(C)c1ccccc1O` (stereo not given) here?
**A.** > 92 µM

**Q.** For `O=C(O)c1ccccc1C(c1ccc(O)cc1)c1ccc(O)cc1`, which Potency is on record?
**A.** > 92 µM

**Q.** Which Potency does the source give for `CC12CCC(CC1=O)C2(C)C` (stereo not given) here?
**A.** > 92 µM

**Q.** For `CC(=O)OC/C=C(\C)CCC=C(C)C`, which Potency is on record?
**A.** > 92 µM

**Q.** For `CCO[Si](CCCN)(OCC)OCC`, which Potency is on record?
**A.** > 92 µM

**Q.** For `OCCNCCO`, which Potency is on record?
**A.** > 92 µM

**Q.** For `CCCCOCCO`, which Potency is on record?
**A.** > 92 µM

**Q.** For `Clc1cc(Cl)c(Cl)cc1Cl`, which Potency is on record?
**A.** > 92 µM

**Q.** With `NC1=NC(S)C2N=CN=C2N1` (stereo not given) as the compound, how does the Potency read?
**A.** 1.89 µM (active)

**Q.** With `O=C1CCc2ccccc2O1` as the compound, how does the Potency read?
**A.** > 92 µM

**Q.** Which Potency does the source give for `C=Cc1ccccc1Cl` here?
**A.** > 92 µM

**Q.** For `CCCCCCCCCCCC(=O)O`, which Potency is on record?
**A.** > 92 µM

**Q.** With `C=CC(=C)CCC=C(C)C` as the compound, how does the Potency read?
**A.** > 92 µM

**Q.** Which Potency does the source give for `CN(C)C=O` here?
**A.** > 92 µM

**Q.** For `COc1cc(/C=C/c2ccccc2)oc(=O)c1`, which Potency is on record?
**A.** > 92 µM

**Q.** Which Potency does the source give for `C=CC(=O)OCCOCCOCCOCCOC(=O)C=C` here?
**A.** > 92 µM
